Reference: PubChem BioAssay AID1645887 (National Center for Advancing Translational Sciences (NCATS), 2021)
Several values for one entry are separate records, joined by “and”; a condition that tells them apart may be missing. Equal values may be shown once. The whole screen tested about 16,000 compounds, of which about 40 (0.2%) were called active. Roughly 1% stayed inconclusive and do not appear here. The full list was thinned out, with actives kept by preference. The source holds several records for some structures; these can differ, active in one and inactive in another. Values without a mark were called inactive. Calls come from the whole dose curve; as a rule, active = well fitted activation curve with a large enough effect; inconclusive = small, poorly fitted or top-dose-only effect, or another doubt; inactive = no such curve, though single readings can be large or run the other way.

Each molecule was assayed against Rap guanine nucleotide exchange factor 4 (Homo sapiens) (UniProt Q8WZA2) (assay: Validation qHTS for agonist of cAMP-regulated guanine nucleotide exchange factor 4 (EPAC2)). Settings: EPAC2 Rap1B BODIPY-GDP exchange, fluorescence; activation: hits give high values.
Outline: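 Signal normalized against 6.5 mM cAMP as agonist control. Mix of EPAC2 (100 nM), RAP1B-BODIPY-GDP (250 nM) and GDP (50 uM) was read kinetically at 480/540 nm, every 5 min over 30 min, after 5 min room-temperature incubation with compound.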
% is set by controls: 0 for no effect and ±100 for the full control effect; potency is the fitted concentration of half-maximal effect.
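Throughout, for activation: exchange makes BODIPY-GDP fluorescence drop when released from Rap1B; series mostly up to about 150 µM.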

Sequence of Rap guanine nucleotide exchange factor 4 (Homo sapiens) (Q8WZA2 whole entry, looked up): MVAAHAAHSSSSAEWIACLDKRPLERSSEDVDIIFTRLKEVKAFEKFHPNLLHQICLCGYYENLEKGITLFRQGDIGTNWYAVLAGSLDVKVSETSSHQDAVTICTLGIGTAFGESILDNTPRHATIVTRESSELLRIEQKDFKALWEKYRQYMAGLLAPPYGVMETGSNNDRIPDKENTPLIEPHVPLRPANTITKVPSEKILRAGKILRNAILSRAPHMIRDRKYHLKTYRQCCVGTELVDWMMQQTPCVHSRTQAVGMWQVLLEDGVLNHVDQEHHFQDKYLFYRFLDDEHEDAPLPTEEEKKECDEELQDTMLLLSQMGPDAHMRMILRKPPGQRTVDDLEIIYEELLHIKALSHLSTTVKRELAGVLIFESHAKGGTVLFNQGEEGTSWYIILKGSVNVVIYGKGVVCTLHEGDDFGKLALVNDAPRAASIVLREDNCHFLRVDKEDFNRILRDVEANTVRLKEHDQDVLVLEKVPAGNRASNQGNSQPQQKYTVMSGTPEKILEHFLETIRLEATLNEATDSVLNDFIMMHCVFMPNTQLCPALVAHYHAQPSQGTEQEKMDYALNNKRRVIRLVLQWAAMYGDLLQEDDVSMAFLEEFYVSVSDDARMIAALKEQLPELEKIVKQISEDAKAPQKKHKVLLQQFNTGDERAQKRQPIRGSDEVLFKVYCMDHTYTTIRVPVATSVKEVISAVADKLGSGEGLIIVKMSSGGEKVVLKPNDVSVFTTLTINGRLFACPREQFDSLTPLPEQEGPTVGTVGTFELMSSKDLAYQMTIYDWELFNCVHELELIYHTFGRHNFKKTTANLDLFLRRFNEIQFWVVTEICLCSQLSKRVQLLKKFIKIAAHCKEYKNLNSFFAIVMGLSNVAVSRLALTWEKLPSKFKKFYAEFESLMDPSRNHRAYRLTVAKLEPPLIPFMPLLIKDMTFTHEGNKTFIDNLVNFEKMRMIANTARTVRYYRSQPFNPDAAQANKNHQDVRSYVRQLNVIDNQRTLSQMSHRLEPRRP

| SMILES | activation | Potency |
| --- | --- | --- |
| Cc1oc(-c2ccccc2NC(=O)C2CCCO2)nc1CNC(=O)c1[nH]c2c(C)ccc(C)c2c1C (stereo not given) | 8.6% | – |
| C[N+](C)(CCOc1ccccc1)Cc1cccs1 | -2.61% | – |
| O=C(c1cc(C(F)(F)F)cc(C(F)(F)F)c1)N1CCC2(CCCN(Cc3ccccc3)C2)CC1 | -6.26% | – |
| O=C(O)c1cccc(/C=C2/C[C@@H]3[C@@H](/C=C/[C@@H](O)C4CCCCC4)[C@H](O)C[C@@H]3O2)c1 | 15.9% | – |
| Cc1nc(NCc2c(F)cccc2F)sc1-c1ccn(CCN2CCOCC2)n1 | -13.4% | – |
| C=CCN1[C@@H](Cc2ccccc2)COCCS1(=O)=O | -11.2% | – |
| CC[C@@]1(O)C[C@H](O[C@H]2C[C@H](N(C)C)[C@H](O[C@H]3C[C@H](O)[C@H](O[C@H]4CCC(=O)[C@H](C)O4)[C@H](C)O3)[C@H](C)O2)c2c(cc3c(c2O)C(=O)c2c(O)cccc2C3=O)[C@H]1C(=O)OC | 26% | – |
| CN(C)Cc1ccccc1-c1cncnc1Nc1ccncc1 | 2.36% | – |
| Cc1cccc(N(C)C(=S)Oc2ccc3c(c2)CCC3)c1 | 13.3% | – |
| OC1CCN(Cc2ccc3c(c2)CN(Cc2ccc(Oc4ncccn4)cc2)CCO3)CC1 | -1.28% | – |
| Cc1cnc2ccccc2c1/C=C/c1ccc(N(C)C)cc1 | 20.8% | – |
| CC(C)CN1CCC2(CC1)CCN(C(=O)c1ccco1)CC2 | -7.83% | – |
| COc1ccccc1/C=C\C(=O)OC[C@@H]1CCCN2CCCC[C@H]12 | -21.1% | – |
| CO[C@H]1[C@H](NC(=O)c2ccco2)c2ccccc2C12CCN(Cc1cnc(N(C)C)s1)CC2 | -21.4% | – |
| N[C@@H](Cn1cc(I)c(=O)n(Cc2ccc(C(=O)O)cc2)c1=O)C(=O)O | 2.18% | – |
| Cc1c(C(=O)NCCCc2ccncc2)cnn1-c1nccc(-c2ccccc2F)n1 | -21.1% | – |
| CCNc1ncc2nc(-c3ccccc3)c(=O)n(CCc3ccccc3)c2n1 | 4.35% | – |
| COc1cccc2c1C(=O)c1c(O)c3c(c(O)c1C2=O)C[C@@](O)(C(=O)CO)C[C@@H]3O[C@H]1C[C@H](N)[C@H](O[C@@H]2CCCCO2)[C@H](C)O1 | 1.58% | – |
| Cc1cc(/C=C/c2ccnc3ccccc23)ccc1N(C)C | – | 50.1 µM (active) |
| CCOC(=O)CCC(=O)O[C@H]1C(O[C@@H]2C(C)[C@H](O[C@H]3C[C@@](C)(OC)C(O)C(C)O3)C(C)C(=O)OC(CC)[C@@](C)(O)C(O)[C@H](C)C(=O)C(C)C[C@]2(C)O)OC(C)CC1N(C)C (stereo not given in full) | -16.2% | – |
| COc1cc2c(cc1OC)C(=O)N(C)CC2 | -9.91% | – |
| CNc1ccnc(-c2cccc(NS(C)(=O)=O)c2)n1 | 1.54% | – |
| C[C@]12CCC(=O)C=C1CCC1C3CC[C@](O)(C(=O)CO)[C@@]3(C)CC3OC312 (stereo not given in full) | -18.8% | – |
| O=c1[nH]c(=O)n(C2CC(O)C(CO)O2)cc1F (stereo not given) | -6.18% | – |
| CC(C)C[C@@H](CC#N)N1CCN(Cc2ccccc2)CCC1=O | -11.1% | – |
| CC1(C)CCC2=C(O1)c1ccccc1C(=O)C2=O | 17.8% | 70.8 µM (active) |
| c1ccc2nc3ccccc3cc2c1 | -8.02% | – |

| SMILES | activation | Potency |
| --- | --- | --- |
| Nc1cc(N)cc(N)c1 | – | 50.1 µM (active) |
| O.O.O.O.O.O.O.O=S(=O)([O-])[O-].[Co+2] | -48.9% | – |
| COc1ccccc1CN1[C@@H](CC(=O)O)c2ccccc2S1(=O)=O | -19.4% | – |
| CN(C)C(=O)c1ccc(-c2cc(NCc3cccs3)ncn2)cc1 | -16.8% | – |
| CN(CCO)C(=O)c1cn(C2CCCN(Cc3ccc(C(F)(F)F)cc3)C2)nn1 (stereo not given) | -15.8% | – |
| Cc1cccc(CNc2nc(-c3ccc4c(c3)OCO4)nc3ccccc23)c1 | 5.64% | – |
| CN1CCN(c2ncc3nc(CCc4ccccc4)c(=O)n(Cc4cccs4)c3n2)CC1 | 14.9% | – |
| Clc1ccc[n+](CCCCC[n+]2cccc(Cl)c2)c1 | -27.9% | – |
| Oc1cc(-c2nc3ccccc3s2)cc2c1OCCN(Cc1cccn1-c1ccccn1)C2 | 7.3% | – |
| Cc1c(C(=O)N(C)Cc2cscn2)sc2ncnc(NC[C@H]3CCc4ccccc4O3)c12 | -2.34% | – |
| COC(=O)C1C(O)CC[C@@H]2CN3CCc4c([nH]c5ccccc45)C3C[C@@H]12 (stereo not given in full) | -7.23% and -17.2% | – |
| N#CCCn1c(=O)c(-c2cccs2)nc2cnc(Nc3ccccc3)nc21 | -2.03% | – |
| O=C(NCc1ccncc1)c1cnn(-c2nccc(-c3cccs3)n2)c1C1CC1 | -7.47% | – |
| CC(=O)OCC(=O)[C@@]1(O)CCC2C3CC(C)C4=CC(=O)C=CC4(C)C3C(O)CC21C (stereo not given in full) | -21.4% | – |
| COCC(=O)N1CCC[C@@]2(CCN(c3ccccn3)C2)C1 | -5.3% | – |
| O=C(O)COc1ccc(CCNS(=O)(=O)c2ccccc2)s1 | 2.15% | – |
| COc1ccc(OC)c(CN2CCCC(c3nc(-c4ccncc4)ncc3-c3ccccc3C)C2)c1 (stereo not given) | -2.68% | – |
| CCN(CC)CCCC(C)Nc1c2ccc(Cl)cc2nc2ccc(OC)cc12 (stereo not given) | – | 89.1 µM (active) |
| CC(N)(COP(=O)(O)O)C(=O)O (stereo not given) | 4.78% | – |
| CCCCCCCCCC[n+]1ccc(/C=C/c2c[nH]c3ccccc23)c2ccccc21 | -5.9% | – |
| CN(C)c1ccc(/C=C/c2ccnc3ccccc23)cc1[N+](=O)[O-] | -6.84% | – |
| N#Cc1ccc(CN2CC[C@@]3(CCCN(C(=O)c4ccco4)C3)C2)cc1 | -12.3% | – |
| CC(=O)Oc1ccc2c(c1)CC[C@@H]1[C@@H]2CC[C@]2(C)[C@@H](O)CC[C@@H]12 | – | 44.7 µM (active) |
| CCCCC(=O)OCC(=O)[C@]1(O)Cc2c(O)c3c(c(O)c2[C@@H](O[C@H]2C[C@H](NC(=O)C(F)(F)F)[C@H](O)[C@H](C)O2)C1)C(=O)c1c(OC)cccc1C3=O | -1% | – |
| O=C1CCNCCN1[C@H](CO)c1ccccc1 | -16.1% | – |
| COc1ccc2c(c1)-c1nc(-n3ncc(C(=O)NCC4CCCN(C)C4)c3C3CC3)ncc1CC2 (stereo not given) | 1.91% | – |
| Cn1c2c(c(=O)c3ccccc31)C[C@@H](O)C(C)(C)O2 | -9.21% | – |
